# Compound activity as filed in PubChem.
# Only some compounds are listed: those with a hit (about 3% of all), similar ones and a draw of the others.
# PPC-1+TRAIL kill = compounds killing PPC-1 cancer cells with TRAIL present (potentiator screen, no TRAIL-free arm); PPC-1 cells + TRAIL, ATPLite viability luminescence; cell killing (% activity), % at 4 µM or 5 µM; hit rate 0.41% among 220,000; AID 1443;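 active means cell killing above 50% in the first pass at 4 µM, then a duplicate retest at 5 µM averaging 50% or more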;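 further: plate controls were cells with TRAIL plus DMSO for no effect and medium-only wells lacking cells for full effect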
# SENP6 inh = inhibitors of human SENP6 protease. Recombinant SENP6 catalytic domain, aminoluciferin luminescence. inhibition, % at 10 µM. hit rate 1.8% among 330,000. AID 2599;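 active means inhibition above about 50% at the single tested dose, limit read from the data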;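 further: plate controls were DMSO wells with enzyme for no effect and DMSO wells lacking enzyme for full effect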
# Target sequence (Q9GZR1 628-1112 limits assumed): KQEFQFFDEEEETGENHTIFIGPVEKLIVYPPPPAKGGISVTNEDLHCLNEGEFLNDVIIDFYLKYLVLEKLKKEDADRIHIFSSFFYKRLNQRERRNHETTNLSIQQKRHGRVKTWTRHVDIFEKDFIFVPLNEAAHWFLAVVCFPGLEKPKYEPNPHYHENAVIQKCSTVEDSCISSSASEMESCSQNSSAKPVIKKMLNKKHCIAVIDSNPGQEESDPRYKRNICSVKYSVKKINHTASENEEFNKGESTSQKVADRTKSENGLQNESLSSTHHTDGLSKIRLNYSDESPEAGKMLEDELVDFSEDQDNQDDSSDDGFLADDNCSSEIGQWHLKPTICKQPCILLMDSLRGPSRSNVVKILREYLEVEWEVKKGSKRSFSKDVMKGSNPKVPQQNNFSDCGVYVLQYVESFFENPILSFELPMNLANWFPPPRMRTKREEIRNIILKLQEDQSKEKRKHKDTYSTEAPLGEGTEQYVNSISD
# SENP7 inh = SENP7 protease inhibition | inhibition, % at 5 µM | hit rate 1.5% among 330,000 | recombinant SENP7, Z-RLRGG-aminoluciferin luminescence, 40 min | AID 434973;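 active means inhibition above about 50% at the single test dose, limit read from the data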;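 further: plate controls were DMSO with enzyme for no effect and no enzyme buffer wells for full effect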
# TRAIL sens C8 = caspase-8 TRAIL sensitization; NB7+C8 cells + TRAIL, ATPlite viability luminescence; inhibition (viability loss, TRAIL sensitization), % at 10 µM; hit rate 1% among 360,000;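 active means compounds causing at least 50% loss of cell viability in the single-dose screen, relative to plate controls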
# SENP8 block-1 = SENP8 protease inhibition; Q96LD8; purified SENP8, Z-RLRGG-aminoluciferin cleavage, luminescence; inhibition, % at 10 µM; hit rate 1.2% among 330,000; AID 2540; in the data active means inhibition above about 50%
# SENP8 block-2 = SENP8 (human) protease inhibition; inhibition, % at 20 µM; Q96LD8; hit rate 0.64% among 360,000; recombinant SENP8, Nedd8 substrate fluorescence; AID 602440; in the data active means inhibition mostly above about 40%, no sharp cut-off; inactive means mostly below about 27%
# Active calls of the source: *; x = no result shown.
SMILES,PPC-1+TRAIL kill,SENP6 inh,SENP7 inh,TRAIL sens C8,SENP8 block-1,SENP8 block-2
CC1Oc2ccccc2C=C1/C=N/NC(=O)c1ccccc1O (stereo not given),28,4,10,50*,-4,-399
O=C(Nc1cc(Cl)ccc1Cl)c1noc2c1CCCC2,22,-11,0,-2,3,19
COc1ccc(C=C2CCc3ccccc3C2=O)cc1,x,x,x,87*,x,-13
CCOP(=O)(O)c1cccc(OCCOCCOc2cccc(P(=O)(O)OCC)c2)c1,13,-25,3,2,-4,9
CCc1nnc(NC(=O)CSc2nc(C)c3c(c2C#N)CCCC3)s1,57*,-17,1,66*,-9,-314
CC(=O)Nc1ccc(/C=C/c2ccc3cccc([N+](=O)[O-])c3n2)cc1,-8,11,9,-4,-6,25
Oc1ccc(/C=N/NC(=S)Nc2cccnc2)c(O)c1,28,14,3,80*,9,-97
CCCCCCC[N+](CC)(CC)CCCCc1ccc(Cl)cc1,x,6,4,57*,1,12
O=C(c1ccc2c(c1)OCCCO2)N1CCCCC1,12,-20,-12,5,-8,6
O=C1c2cccc3cccc(c23)C(=O)N1Cc1cccnc1,5,-16,-6,-20,-9,-258
OCCNNC(=S)NC1CC2C=CC1C2 (stereo not given),7,-20,-5,-14,-4,0
CS(=O)(=O)c1ccccc1C(=O)N(CCC1=CCCCC1)c1c(N)n(Cc2ccccc2)c(=O)[nH]c1=O,x,-1,-4,10,-1,-16
O=C(N/N=C/c1ccc(O)c2ncccc12)c1cccc(Br)c1,19,-5,0,55*,1,-105
COc1ccc(C=C2SC(=S)N(CCCC(=O)Nc3ccc(C(=O)O)c(O)c3)C2=O)cc1OC,x,x,x,2,x,17
CCN(CC)CCn1c2c(c(SCC(=O)Nc3nc4ccc(C)cc4s3)nc1=O)CCC2,x,-8,24,66*,-26,8
CCN(c1ccccc1)S(=O)(=O)c1ccc(Cl)c(NC(=O)COC(=O)c2cc(O)c3ccccc3c2O)c1,32,62*,12,x,32,x
Oc1cccc2ccc(Nc3ccccn3)nc12,-4,3,-7,83*,-13,-89
O=C(Nc1ccc(N2CCOCC2)c2nonc12)C1CCCC1,-4,49,24,26,24,35
O=C(Nc1cccc(F)c1)c1ccc2c(c1)OCO2,42,86*,90*,8,71*,26
CCc1ccc2nc(NC(=O)C3CSC4(C)CCC(=O)N34)sc2c1 (stereo not given),x,0,5,20,4,-11
COc1cc(OC)cc(C(=O)NCCN2C(=O)S/C(=C\c3cccs3)C2=O)c1,10,-35,-9,3,-18,12
CCN(CC)c1ccc(N2C(=O)CSC2=S)cc1,x,7,14,2,3,55*
OC(C[n+]1ccccc1)c1ccccc1 (stereo not given),x,19,3,-8,-7,11
O=C(NCCNc1ccc2ccccc2c1)c1cccn2c(=O)c3sccc3nc12,24,56*,23,x,23,x
Cc1ccc(/C(N)=N/OC(=O)c2cc(-c3ccccc3)nc3ccccc23)cc1,-17,7,0,81*,2,22
SMILES,PPC-1+TRAIL kill,SENP6 inh,SENP7 inh,TRAIL sens C8,SENP8 block-1,SENP8 block-2
Cc1ccc(C(=O)NCC(=O)Nc2ccc3c(c2)CCC3)cc1,x,-7,-3,-8,-22,4
CC1Cc2ccccc2N1C(=O)COC(=O)c1ccco1 (stereo not given),x,x,x,-9,x,6
O=c1c2ccccc2oc2cc(OCc3cccc(F)c3)cc(O)c12,x,-25,-9,-1,-7,-78
CCCc1nc2c(ccc3ccccc32)cc1CC,x,-7,4,4,-6,-2
CCCc1nc(SCC(=O)c2ccc3c(c2)NC(=O)CO3)[nH]c(=O)c1CC,x,x,x,-5,x,5
Cn1c(=O)c2[nH]c(C=Cc3ccc4c(c3)OCO4)nc2n(C)c1=O,x,x,x,5,x,-40
COc1ccccc1-c1cccc([C@@H]2C[C@H]3[C@H](CON3C)CN2C(C)=O)c1,x,x,x,-17,x,9
NC(=O)c1ccccc1NC(=O)/C=C/c1ccccc1,41,66*,40,60*,22,-86
Nc1cc(C(=O)O)c(N)c2c1C(=O)c1ccccc1C2=O,24,59*,11,5,23,51*
CCOC(=O)C(C)Sc1nc(-c2cccs2)ccc1C#N (stereo not given),-10,-11,-1,8,9,-286
CCc1ccc(/C=C2\SC(=S)N(CCCC(=O)NCCCN3CCOCC3)C2=O)cc1,x,x,x,75*,x,18
CN1C[C@@H]2[C@@H]3C(=O)N(Cc4ccccc4)C(=O)[C@@H]3[C@](Cc3ccccc3)(C1=O)N2C(=O)c1ccc(C(C)(C)C)cc1,x,x,x,65*,x,-1
O=C1C(=Cc2ccc(Cl)cc2)CCc2ccccc21,x,x,x,81*,x,6
Cc1ccc(C(=O)Nc2ccc(NC(=O)c3ccc(C)o3)cc2)o1,x,18,-4,-10,1,-10
Cc1ccc(F)cc1C(=O)N1CCOCC1c1cc(C(=O)NCc2ccccc2)no1 (stereo not given),x,x,x,-8,x,22
Cc1cccc(-n2ncc3c(NC4CCCCC4)ncnc32)c1,36,16,7,73*,-4,-9
COC(CNC(=O)c1ccc2c3c(onc13)-c1ccccc1C2=O)OC,4,45,25,46,23,102*
Nc1nc(N)c2cc(CNc3ccc(Cl)c(Cl)c3)ccc2n1,x,x,x,95*,x,-152
N#C/C(=C\c1cc([N+](=O)[O-])c(N2CCCCC2)cc1N1CCCCC1)c1nn(-c2ccccc2)c(N)c1C#N,4,19,4,1,2,50*
O=C(Nc1ccccc1)NN1CC(=O)N(c2ccc(Cl)cc2)CC1=O,16,1,3,-3,1,8
O=C(CNC1CCCCC1)Nc1ccc(Cl)cc1,x,9,6,2,3,21
COc1ccc(CCn2c(=O)[nH]c3cc(C(=O)N4CCN(c5ccccn5)CC4)ccc3c2=O)cc1OC,x,-4,0,1,-4,7
